# Assay outcomes: PubChem BioAssay, several laboratories
# tim10-1 inh: tim10-1 yeast growth inhibition. inhibition, % at 20 µM. AID 463190. S. cerevisiae tim10-1 ts strain growth, BacTiter-Glo, 24 h. 330,000 compounds, 2.2% hits;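 active means inhibition of at least 40%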;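 further: mutant grown at 25 °C; 0% = DMSO wells with yeast and 100% = wells holding no yeast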
# NLRP3 yeast inh: NALP3 inhibition in yeast; 330,000 compounds, 0.39% hits; AID 2825; Yeast reconstituted NLRP3/ASC/caspase-1, beta-gal luminescence, 24 h; inhibition, % at 10 µM;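 active means inhibition of 50% or more; inactive means inhibition below 50%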;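 further: plate controls were induced DMSO wells for no effect and uninduced yeast grown without galactose for full effect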
# tim23-1 inh: tim23-1 yeast growth inhibition; inhibition, % at 20 µM; 330,000 compounds, 1.3% hits; S. cerevisiae tim23-1 growth, BacTiter-Glo luminescence, 24 h;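 active means growth inhibition of the mutant yeast at or above 50%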;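 further: temperature-sensitive mutant grown at 25 °C; plate controls were DMSO-treated mutant yeast for no effect and medium wells lacking yeast for full effect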
# TIM10 inh: TIM10 yeast growth inhibition. S. cerevisiae TIM10 strain growth, BacTiter-Glo luminescence, 24 h. 330,000 compounds, 1.4% hits. inhibition, % at 10 µM;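 active means inhibition of 40% or more at the single tested concentration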;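 further: wild-type TIM10 isogenic control strain grown at permissive 25 °C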
# SKKanGAS inh: SKKanGAS growth inhibition. S. pyogenes SKKanGAS, kanamycin growth, BacTiter-Glo, 6 h. inhibition, % at 7.5 µM. 300,000 compounds, 1.3% hits. AID 1662;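 active means mean replicate score, as percent of positive control median, at least 50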;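 further: strain carries kanamycin resistance gene driven by streptokinase promoter and grows in 40 µg/ml kanamycin; loss of luminescence reflects streptokinase promoter inhibition or plain growth inhibition; 0% = median of DMSO wells and 100% = positive control at its reference dose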
# tim23-1 confirm: tim23-1 yeast growth inhibition, confirmed; S. cerevisiae tim23-1 growth, BacTiter-Glo luminescence, 24 h; 4,400 compounds, 83% hits; shares compounds with tim23-1 inh; inhibition, % at 20 µM;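 active means inhibition above about 39% in either of two replicate wells at 20 µM, limit read from the data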;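 further: temperature-sensitive tim23-1 mutant grown at 25 °C; 0% = DMSO wells with yeast and 100% = medium wells without yeast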
# * = called active by the depositor; . = no result shown; ! = repeats disagree. Sampled rows, rich in hits. Any-hit rate of the full collection: about 4.6%.
SMILES,tim10-1 inh,NLRP3 yeast inh,tim23-1 inh,TIM10 inh,SKKanGAS inh,tim23-1 confirm
CCOC(=O)c1c(C)oc2c1c(C(c1ccccc1)N1CCOCC1)c(O)c1ccccc12 (centres undefined),39,8,66*,39,67*,43*
O=C(OCC(=O)N1CCc2ccccc21)c1ccc([N+](=O)[O-])o1,15,10,70*,-47,.,73*
O=C(NNC(=O)c1ccccc1Cl)c1cccs1,-3,-3,3,-6,-4,.
Cc1ccc(NC(=S)NC(=O)C2CCCC2)cc1C,29,42,54*,22,9,42*
CCCN(C(=O)c1ccc([N+](=O)[O-])c(C)c1)c1c(N)n(Cc2ccccc2)c(=O)[nH]c1=O,-1,8,53*,10,.,60*
Cc1ccc(Nc2cc(C)c3ccc(O)cc3n2)cc1C,-16,27,82*,11,-5,36*
CC(C)CC(=O)Nc1ccc(C(=O)CN2CCC(C)CC2)cc1,7,18,9,8,10,.
CCOC(=O)C1=C(C)N(CCCC(=O)O)C(=O)NC1c1cccs1 (centres undefined),7,-4,12,5,-4,.
O=C(NC1CC1)c1ccc(CSCc2ccccc2Cl)o1,19,23,22,-16,0,.
O=C(CCc1ccccc1)NC(=S)Nc1ccccc1Br,-9,23,50*,29,-9,32
C[C@@H]1C=CC(=O)O[C@@H]1c1ccc(C(F)(F)F)cc1,39,-8,57*,29,4,37
CC(C)(C)C(=O)c1sc(Nc2ccccc2)nc1N,-34,22,53*,6,-11,41*
C#CCOCCOCCOCCNc1nc(N2CCN(C(=O)CCCCCCCCCCNC(=O)[C@H]([C@@H](C)CC)n3cc(CCCCN=C(N)N)nn3)CC2)nc(N2CCN(C(=O)CCCCCCCCCCNC(=O)[C@H](CCCCN)n3cc(C)nn3)CC2)n1,36,17,58*,12,.,41*
COCC(=O)N(C)C[C@H]1N[C@@](C)(C(=O)OC)[C@H]2C(=O)N(Cc3ccccc3)C(=O)[C@@H]12,4,3,11,-2,.,.
O=C(Nc1nc2ccc(S(=O)(=O)N3CCCCC3)cc2s1)C1CCCO1 (centres undefined),40,14,53*,33,-2,47*
CC[C@@]1(C(=O)OC)N[C@H](CN(C)C(=O)Nc2ccc(OC)cc2)[C@@H]2C(=O)N(C)C(=O)[C@@H]21,-9,6,-10,-5,.,.
O=C(CCSc1ccc(Cl)cc1)NC12CC3CC(CC(C3)C1)C2,38,-11,52*,40,20,46*
CCc1nnc(NC(=O)C2Cc3ccccc3CN2S(=O)(=O)c2c(C)c(C)cc(C)c2C)s1 (centres undefined),11,-12,-7,6,17,.
COc1cccc(Nc2nc(-c3sc(C)nc3C)cs2)c1,15,25,55*,30,-12,46*
CCOC(=O)Nc1sc2nc(C)cc(C)c2c1-n1cccc1,29,29,51*,13,0,29
O=C(OCn1nnc2ccccc2c1=O)c1cccc(S(=O)(=O)N2CCOCC2)c1,0,22,13,3,.,.
O=C(COC(=O)C1CCN(c2ccc(C(F)(F)F)cn2)CC1)Nc1ccc(Cl)cn1,14,19,28,26,17,.
CCOc1ccc(C(=O)N2CCSC2=S)cc1,34,6,51*,19,-1,41*
CC(C)(C)c1ccc(NC(=O)c2ccsc2)cc1,24,41,56*,25,22,48*
Cc1cc(NC2CCCC2)n2nc(C)c(-c3ccccc3)c2n1,28,-3,51*,35,0,43*
SMILES,tim10-1 inh,NLRP3 yeast inh,tim23-1 inh,TIM10 inh,SKKanGAS inh,tim23-1 confirm
COc1ccccc1C(=O)Nc1cc(-c2ccc(C)cc2)no1,29,24,55*,28,4,47*
O=c1[nH]c2ccccc2nc1-c1ccccc1,-15,31,16,8,1,.
COc1ccc(NC(=O)C(OC(=O)c2cnccn2)c2ccccc2)cc1Cl (centres undefined),14,14,7,-1,8,.
COC(=O)C1=C(C(=O)OC)C(c2cc(Cl)ccc2O)c2sc(=O)[nH]c2S1 (centres undefined),34,6,62*,33,23,58*
COc1cc(/C=C/c2cccc[n+]2C)ccc1OCC(=O)Nc1ccccc1C,4,16,-16,-3,3,.
CCOc1ccc(CCNC(=O)COC(=O)c2nccnc2N)cc1OCC,-11,25,2,0,-17,.
